# Screens deposited in PubChem BioAssay by National Center for Advancing Translational Sciences (NCATS).
# HP1b chromo inh: HTS for Inhibitors of HP1-beta Chromodomain Interactions with Methylated Histone Tails; Potency, µM (highest dose often 114 µM), for inactives: at the highest dose activity change, negative = inhibition, usual class: inhibitors; AID 540317, 2011; hit rate 0.56% among 390,000; AlphaScreen HP1-beta / biotin-H3K9me3 peptide binding; Chromobox protein homolog 1 (Homo sapiens), P83916; note: nearly all actives have a fitted effect of over 70% in size
#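 Compound inhibition of the preformed complex between 50 nM HP1-beta and 50 nM biotinylated H3K9me3 peptide was read by AlphaScreen. Buffer was PBS pH 7.4 with 0.01% Tween-20. Incubations ran 30 min at room temperature, with 10 ug/mL donor/acceptor beads.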
# BAZ2B inh: qHTS Assay for Inhibitors of BAZ2B | AlphaScreen BAZ2B-H3K14Ac peptide displacement | Potency, µM (doses to about 114 µM), inactives show top-dose activity change, negative = inhibition, most hits filed as inhibitors | hit rate 4.4% among 360,000 | AID 504333, 2011; note: % is set by controls: 0 for no effect and ±100 for the full control effect; nearly all actives have a fitted effect of over 60% in size
#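 Inhibition is scored as reduced AlphaScreen emission. The BAZ2B/b-H3(5-23)K14Ac complex (50 nM each) in PBS pH 7.4, 0.01% Tween-20 meets compound (up to 110 uM) for 30 min at RT before bead addition.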
# JMJD2A Tudor inh: qHTS Assay for Inhibitors of JMJD2A-Tudor Domain | AlphaScreen JMJD2A-Tudor / H3K4me3 peptide binding | Lysine-specific demethylase 4A (Homo sapiens), O75164 | AID 504339, 2011 | hit rate 4.4% among 390,000 | Potency, µM (top dose mostly 114 µM), inactives show top-dose activity change, negative = inhibition, actives largely listed as inhibitors; note: % is set by controls: 0 for no effect and ±100 for the full control effect; nearly all actives have a fitted effect of over 50% in size
# 12-LOX inh: Primary qHTS assay for inhibitors of human arachidonate 12S-lipoxygenase (ALOX12): Round 2; AID 1671190, 2021; hit rate 1.1% among 580,000; purified 12hLO, xylenol orange hydroperoxide absorbance; Potency, µM (titrated, usually from 108 µM), for the others: top-dose activity change, negative = inhibition, actives largely listed as inhibitors; note: % is set by controls: 0 for no effect and ±100 for the full control effect
# Target sequence (P18054 whole entry, looked up): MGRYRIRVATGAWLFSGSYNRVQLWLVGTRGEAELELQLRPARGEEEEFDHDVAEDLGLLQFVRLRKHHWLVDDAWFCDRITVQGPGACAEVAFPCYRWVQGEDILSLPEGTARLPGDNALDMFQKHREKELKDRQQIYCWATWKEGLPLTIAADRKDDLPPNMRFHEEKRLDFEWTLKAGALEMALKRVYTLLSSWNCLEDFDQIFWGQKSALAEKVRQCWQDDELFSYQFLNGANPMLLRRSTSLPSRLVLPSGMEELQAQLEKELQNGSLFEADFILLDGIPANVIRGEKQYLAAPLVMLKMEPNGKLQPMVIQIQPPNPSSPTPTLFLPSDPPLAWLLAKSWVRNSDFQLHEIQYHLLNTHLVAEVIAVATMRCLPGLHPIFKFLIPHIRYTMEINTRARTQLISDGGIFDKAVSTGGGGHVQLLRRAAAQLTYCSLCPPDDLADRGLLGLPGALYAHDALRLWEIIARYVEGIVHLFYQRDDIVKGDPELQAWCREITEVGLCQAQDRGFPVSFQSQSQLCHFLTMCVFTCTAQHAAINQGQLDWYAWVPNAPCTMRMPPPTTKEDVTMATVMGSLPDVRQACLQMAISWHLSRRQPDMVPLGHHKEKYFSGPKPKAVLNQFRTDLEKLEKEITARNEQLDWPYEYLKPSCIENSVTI
#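 Hydroperoxide product was detected by ferrous iron/xylenol orange as the 573 to 405 nm absorbance ratio. Arachidonic acid at 40 uM (final) was turned over for 30 min at room temperature by 150 nM human 12hLO, pH 7.0 Hepes buffer, after 15 min compound preincubation.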
# G9a block: qHTS Assay for Inhibitors of Histone Lysine Methyltransferase G9a; Histone-lysine N-methyltransferase EHMT2 (Homo sapiens), Q96KQ7; G9a H3K9 monomethylation, AlphaScreen, 2 h; AID 504332, 2011; hit rate 8.8% among 350,000; Potency, µM (titrated, usually from 102 µM), for inactives: at the highest dose activity, negative = inhibition, usual class: inhibitors; note: % is set by controls: 0 for no effect and ±100 for the full control effect; nearly all actives have a fitted effect of over 75% in size
#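 G9a (20 nM) was preincubated 15 min with compound, then reacted 2 h at room temperature with 500 nM biotin-H3K9 peptide and 20 µM SAM. Monomethyl-H3K9 detected by AlphaScreen using anti-H3K9me1 antibody.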
# PLK1 PBD inh: qHTS for Inhibitors of PLK1-PDB (polo-like kinase 1 - polo-box domain): Primary Screen. Plk1 PBD binding of FITC phosphopeptide, fluorescence polarization. Potency, µM, without a hit: max response, negative = inhibition, most hits filed as inhibitors. hit rate 2.8% among 360,000. AID 720504, 2013; note: series mostly up to about 57 µM; % is set by controls: 0 for no effect and ±100 for the full control effect; nearly all actives have a fitted effect of over 65% in size
# Starred values were filed as active, the others as inactive; i = inactive; ? = inconclusive; . = no result shown; ! = not confirmed by another sample; [ ] = remark or other dose. A selection: hits, their analogues and other compounds. The true share with any hit is near 9%. Calls come from the whole dose curve; as a rule, active = well fitted curve in the direction sought with a large enough effect; inconclusive = small, poorly fitted or top-dose-only effect, or another doubt; inactive = no such curve, though single readings can be large; an effect the other way counts as inactive or inconclusive. Potency is the fitted concentration of half-maximal effect.
SMILES,HP1b chromo inh,BAZ2B inh,JMJD2A Tudor inh,12-LOX inh,G9a block,PLK1 PBD inh
CC1CCC(NC(=O)c2cc(-c3ccncc3)nc3ccccc23)CC1 (configuration not stated),.,.,.,9%,.,.
O=C1CSc2ccc(S(=O)(=O)NCc3ccccc3Cl)cc2N1,5%[57 µM],-6%,-14%,2%,.,-16%
CSc1n[nH]c(/N=C/c2oc(O)c3ccccc23)n1,53%,?,-17%,-14%,20µM*,-14%
CCOC(=O)c1nc(Nc2cccc(C)c2)c2ccccc2n1,5%,7%,50µM*!,-10%,10%,21µM*
COc1ccc2sc(C)cc(=O)c2c1,.,.,.,13%,.,-10%
O=C(NC(=S)Nc1ccccn1)c1ccc([N+](=O)[O-])cc1,9%,-25%,-23%,1%,79µM*,-4%
COc1ccc(-c2ccc(OC)cc2)cc1,30%,44%,6%,0%,0%[59 µM],2%
CN1Cc2sc(NC(=S)NC(=O)c3ccccc3)c(C#N)c2CC1(C)C,?,45µM*,35µM*,0%,10µM*,13µM*
CC1CN(CCS(=O)(=O)c2cc(Cl)ccc2Cl)CC(C)O1 (configuration not stated),18%,2%,1%,-5%,-12%,2%
Cc1c(C(=O)N(Cc2ccc(N(C)C)cc2)CC2CCCO2)oc2ccc(Br)cc12 (configuration not stated),?,10µM*,13µM*,-22%,13µM*,.
O=C(COC(=O)C1(c2ccccc2)CCCC1)N1CCNC1=O,37%,-5%,-10%,19%,1%[59 µM],-17%
Cc1ccc(S(=O)(=O)Nc2ccsc2C#N)cc1,35%,?,-5%,-6%,40µM*,-6%
COc1cccc(CNC(=O)c2c(OC)cc(=O)n3c2CCN(C(=O)c2cc(F)cc(F)c2)CC3)c1,.,.,.,-1%,.,.
O=C(Nc1ccccc1Cl)c1cc(C2CCCN(S(=O)(=O)c3cccs3)C2)on1 (configuration not stated),.,.,.,-50%,.,-2%
O=C(c1ccc(OCc2cn3ccccc3n2)cc1)N1CCN(S(=O)(=O)c2ccccc2F)CC1,25%,-7%,-23%,-9%,?,1%
CCOc1ccc(Cl)cc1CNCCNCCO,28%,-35%,-24%,1%,.,3%
Cc1ccccc1OCC(=O)N/N=C/c1cccn1C,-18%,45µM*,8%[11.4 µM],15%,?,-23%
CCCc1cc(=O)[nH]c(SCC(=O)c2c[nH]c3ccccc23)n1,?,-12%,-20%[11.4 µM],-5%,3%,19µM*
O=C(/C(N=Nc1cccc(C(F)(F)F)c1)=C(/O)c1cccs1)C(F)(F)F,?,?,50µM*,?,20µM*,-23%
Cc1ccc(-n2c(C3CCN(C(=O)c4cccc(C)c4)CC3)n[nH]c2=O)cc1,.,.,.,2%,.,.
CN(C)CC(C)(C)CNC(=O)C1CCN(CCCc2ccccc2)CC1,-15%,-10%,56µM*,?,?,-2%
O=[N+]([O-])c1cc(S(=O)(=O)Nc2ccccc2)ccc1N1CCN(c2ccc(O)cc2)CC1,-83%,28µM*,13µM*,25µM*,5µM*,5%
CC12CN3CCN(CC(C3)/C1=N/NC(=O)Nc1ccccc1)C2,19%,3%,-10%,-1%,-5%,-7%
O=C(CSCCc1ccccn1)Nc1ccc(Br)cn1,11%,-2%,-7%,20%,48%[59 µM],-2%
Cc1nn(-c2ccccn2)c2c1C(c1ccccn1)C1=C(CCCC1=O)N2 (configuration not stated),.,-6%,.,.,-2%[59 µM],.
SMILES,HP1b chromo inh,BAZ2B inh,JMJD2A Tudor inh,12-LOX inh,G9a block,PLK1 PBD inh
O=C(Nc1ccccc1Oc1cccnc1)C1CCCN(C/C=C/c2ccccc2)C1 (configuration not stated),5%,-12%,-19%,22%,.,-10%
[O-]/C(=C(\C(=S)NCc1ccco1)[n+]1ccccc1)c1ccccc1Br,-1%,?,-20%,?,?,-27%
Cc1ccc(N(C(=O)Cn2nnc3ccccc32)C(C(=O)NCc2ccco2)c2ccc(C)o2)cc1 (configuration not stated),5%,-37%,-12%,i,?,-6%
COC(=O)c1ccc(NC(=S)NCCCn2ccnc2)cc1,4%,79µM*,-23%,-8%,-10%,-8%
CCC(=O)Nc1cc(-c2nc3ncccc3o2)ccc1Cl,37%,-1%,-19%,2%,19%,0%
COc1cc(/C=N/S(=O)(=O)CCc2ccccc2)cc(OC)c1O,13%,-23%,-9%,-18%,50µM*,-18%
COc1ccc(S(=O)(=O)Nc2c(F)cccc2F)cc1,50µM*,-14%,25µM*,1%,-4%,30µM*
COc1ccc(-c2nnc(C3CCN(C(=O)c4ccccc4F)CC3)o2)cc1,-3%,?,56µM*,?,14µM*,.
Cc1ccc(C)c(NC(=O)c2cc(S(=O)(=O)NCCc3ccccc3)ccc2F)c1,1%,4%,-9%,-24%,-1%[59 µM],.
O=[S+]([O-])(c1cccnc1)c1nnn2c1nc(N1CCC(F)CC1)c1ccccc12,.,.,.,9%[6.33 µM],.,.
Cc1ccc2c(Cl)cc(Cl)c(OCC(=O)N3CCCC3)c2n1,-14%,.,-13%,?,-35%,27µM*
Nc1ccc(Br)c2cccnc12,17%,-33%,-29%,-4%,32µM*,8.4µM*
O=[N+]([O-])c1ccccc1/C=N/n1c(-c2ccccc2)n[nH]c1=S,-28%,?,8.9µM*,-1%,.,?
CN=c1scc(-c2c(-c3ccccc3)n(C)c3ccccc23)n1C,.,.,.,-86%,.,.
CCOC(=O)c1cc(-c2ccccc2)n(-c2cccc(C(=O)NC(C)(C)C)c2)c1C,28%,-31%,-31%,-7%,?,.
O=C([C@@H]1C[C@H](F)CN1C(=O)c1ccccc1F)N1CCCCC1,.,.,.,23%,.,.
O=C(c1ccc(C(=O)N2CCOCC2)nc1)N1CCOCC1,5%,2%,40µM*,?,?,-2%
CCOC(=O)c1c(NC(=O)c2cccnc2Cl)sc(C(=O)N(C)C)c1C,-11%,0%,-13%,-23%,25µM*,?
CCCCS(=O)CC(COc1ccc(Cl)cc1)OC(=O)c1ccccc1 (configuration not stated),89%,26%,33%,?,50µM*,0%
NC(=O)c1sc2nc3c(cc2c1N)CCCCCC3,24%,-14%,-18%,-28%,50µM*,?
